Only a selection was taken, and hits are over-represented in it overall.
GPT2 inhibitor: inhibitors of human GPT2 alanine aminotransferase; AID 1671188; hit rate 0.25% among 100,000; Potency, µM (series often up to 57.7 µM), for inactives: top-dose activity change, negative = inhibition, actives largely listed as inhibitors; Q8TD30; Recombinant GPT2, coupled pyruvate oxidase/HRP Amplex Red fluorescence; active = well fitted inhibition curve with a large enough effect; inconclusive = small, poorly fitted or top-dose-only effect; also: % is scaled to controls: 0 for no effect and ±100 for the full control effect; nearly all actives have a fitted effect of over 60% in size
Target sequence (Q8TD30 whole entry, looked up): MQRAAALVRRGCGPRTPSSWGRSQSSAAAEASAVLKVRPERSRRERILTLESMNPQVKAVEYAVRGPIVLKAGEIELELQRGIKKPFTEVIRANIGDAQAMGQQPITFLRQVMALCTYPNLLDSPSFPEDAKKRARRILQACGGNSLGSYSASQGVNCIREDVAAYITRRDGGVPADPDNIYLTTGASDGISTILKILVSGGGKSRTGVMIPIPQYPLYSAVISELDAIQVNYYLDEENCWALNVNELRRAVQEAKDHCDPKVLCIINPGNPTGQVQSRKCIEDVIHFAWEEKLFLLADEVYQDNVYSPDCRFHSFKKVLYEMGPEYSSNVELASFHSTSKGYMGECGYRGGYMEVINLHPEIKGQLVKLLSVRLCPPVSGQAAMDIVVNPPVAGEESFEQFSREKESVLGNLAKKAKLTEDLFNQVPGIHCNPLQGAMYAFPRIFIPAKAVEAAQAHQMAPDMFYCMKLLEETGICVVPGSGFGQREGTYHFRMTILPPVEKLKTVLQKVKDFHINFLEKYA
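Inhibition is scored from Amplex Red fluorescence generated when pyruvate oxidase and HRP act on pyruvate released by GPT2. Reactions contain 10ng/uL enzyme, 250uM a-KG and 2mM L-alanine and run 30 min at room temperature.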
NPR1 antag: antagonists of human natriuretic peptide receptor Npr1 | P16066 | HEK293 hNpr1 GloSensor cGMP, ANP-stimulated luminescence | Potency, µM (series often up to 46.3 µM), for the others: at the highest dose activity change, negative = inhibition, most hits filed as inhibitors | hit rate 1.6% among 76,000 | AID 1347048; also: % is scaled to controls: 0 for no effect and ±100 for the full control effect; nearly all actives have a fitted effect of over 60% in size
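HEK293 cells stably expressing human Npr1 and cGMP GloSensor pGS-40F, loaded 2 h with 2% GloSensor reagent, given compound 30 min at room temperature. Luminescence read before and 20 min after 0.1 nM hNppA.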
Npr1 antag conf: hNpr1 antagonism, confirmation assay. shares compounds with NPR1 antag. Potency, µM (doses to about 57.6 µM), for inactives: at the top dose activity change, negative = inhibition, usual class: inhibitors. hit rate 76% among 1,400. AID 1347044. HEK293 hNpr1 cGMP GloSensor luminescence, ANP-stimulated; also: nearly all actives have a fitted effect of over 70% in size
NPR2 antag: selectivity test of Npr1 antagonists against human Npr2 | shares compounds with NPR1 antag | hit rate 67% among 1,400 | AID 1347046 | HEK293 hNpr2 GloSensor cGMP luminescence, CNP-stimulated | Potency, µM (titrated, usually from 57.6 µM), for inactives: at the top dose activity change, negative = inhibition, usual class: inhibitors; also: nearly all actives have a fitted effect of over 70% in size
FLuc counter: counter-screen for Npr1 antagonists: firefly luciferase inhibitors | shares compounds with NPR1 antag | purified FLuc enzyme, luminescence, Km substrate | Potency, µM (doses to about 57.6 µM), for inactives: at the top dose activity change, negative = inhibition, hits mostly inhibitors | hit rate 0.7% among 1,400 | AID 1347047; active = well fitted inhibition curve with a large enough effect; inconclusive = small, poorly fitted or top-dose-only effect; also: 0% is about no effect
GloSensor ctrl: reduces cGMP signal in GloSensor control cells | shares compounds with NPR1 antag | HEK293 GloSensor cGMP, SNP-stimulated, luminescence | Potency, µM (titrated, usually from 57.6 µM), inactives show top-dose activity change, negative = inhibition, usual class: inhibitors | hit rate 69% among 1,400 | AID 1347051; also: % is scaled to controls: 0 for no effect and ±100 for the full control effect; nearly all actives have a fitted effect of over 70% in size
An asterisk follows results filed as active; i = inactive; ? = inconclusive; / = no result shown; [ ] = another dose, or the depositor's remark. Unless noted, calls follow the shape of the full dose curve. Potency is read from the fitted curve at half-maximal effect.

SMILES	GPT2 inhibitor	NPR1 antag	Npr1 antag conf	NPR2 antag	FLuc counter	GloSensor ctrl
O=C(c1cc(F)ccc1F)N1CCC2(CC1)N=C(c1ccc(Cl)cc1)NO2	i	16µM*	24µM*	22µM*	-3%	24µM*
COc1ccc(-c2cc(N3CCN(C(=O)c4ccc(F)cc4F)CC3)n[nH]2)cc1	i	0%	/	/	/	/
CCCNC(=O)N1CCC(Oc2ccccc2-c2nc(-c3ccncc3)no2)C1 (stereo not drawn)	i	5%	/	/	/	/
O=C(Nc1cc(F)cc(C(F)(F)F)c1)N1CCCOC(Cn2cccn2)C1 (stereo not drawn)	2%	13µM*	22µM*	22µM*	3%	19µM*
O=C1COc2ccc(-c3ccc(Cl)cc3)nc2CN1Cc1ccccc1	-2%[88.5 µM]	?	31µM*	22µM*	3%[86.2 µM]	?
O=C(NC1CCN(C(=O)c2ccc(-c3cncnc3)cc2)CC1)c1cccc(Cl)c1	i	/	/	/	/	/
O=C(c1nc2c(o1)CCN(Cc1cc(F)ccc1F)CC2)N1CCOCC1	4%[88.5 µM]	1%[70.6 µM]	/	/	/	/
O=C(CCC1CCCN(Cc2cn[nH]c2-c2ccc(F)cc2)C1)Nc1ccccc1F (stereo not drawn)	1%	-1%	/	/	/	/
O=S(=O)(c1cccc(F)c1)N1CCC2(CC1)CC(Cc1nc(C3CC3)no1)CCO2 (stereo not drawn)	3%	11µM*	24µM*	24µM*	3%	22µM*
O=C(Cc1cccc(F)c1)N1CCC2(CC1)N=C(c1ccc(Cl)cc1)NO2	-13%	?	24µM*	?	3%	24µM*
CC(C)(C)c1nnc2ccc(C(=O)NCCc3ccccc3)cn12	i	/	/	/	/	/
CC(=O)c1cccc(NC(=O)O[C@@H]2CO[C@H]3[C@@H]2OC[C@@H]3NC(=O)Nc2ccccc2)c1	-1%[88.5 µM]	-15%[70.6 µM]	/	/	/	/
Cc1ccc(C(=O)N2CCCN(c3cc(-c4ccc(F)cc4)[nH]n3)CC2)cc1	-25%	-19%	/	/	/	/
COc1ccc(OC)c(S(=O)(=O)N[C@H]2CO[C@H]3[C@@H]2OC[C@H]3OC(=O)Nc2ccc(C(C)=O)cc2)c1	-3%	0%	/	/	/	/
Cn1c(CNC(=O)c2ccc3nccn3c2)nc2cc(C(F)(F)F)ccc21	?	11µM*	22µM*	19µM*	-10%	27µM*
Cc1cc(F)ccc1NC(=O)c1cc2n(n1)CC(c1ccc(Cl)cc1)OC2 (stereo not drawn)	-4%	16µM*	27µM*	22µM*	0%	24µM*
Cc1ccc(NC(=O)c2cc3n(n2)CC(c2ccc4c(c2)OCO4)OC3)cc1Cl (stereo not drawn)	2%	?	?	?	-4%	-28%
CCc1ccc(C(=O)N2CCC3(CC2)N=C(c2ccc(Br)cc2)NO3)cc1	i	?	/	/	/	/
CC1=NS(=O)(=O)N(C)C=C1C(=O)OCc1nc(-c2cccc(C)c2)no1	i	11µM*	15µM*	14µM*	-1%	14µM*
COc1ccccc1N1CCN(C(=O)Cn2ccn3nc(-c4ccc(F)cc4)c(CO)c3c2=O)CC1	i	0%	/	/	/	/
Cc1cccc(C(=O)N2CCCN(Cc3ccncc3)C(c3ccccc3)CC(=O)NCC2)c1 (stereo not drawn)	i	2%	/	/	/	/
COc1ccc(CN2CCc3nc(C(=O)NCCOc4ccccc4)oc3CC2)cn1	-1%[88.5 µM]	?	44µM*	?	-1%[86.2 µM]	?
COc1ccc(C(=O)N2CCC3(CC2)N=C(c2ccccc2)NO3)cc1F	i	-8%	/	/	/	/
Cc1oc(C(O)c2ccccc2F)nc1C(=O)Nc1ccccc1C(N)=O (stereo not drawn)	-8%[88.5 µM]	25µM*	31µM*	35µM*	3%[86.2 µM]	35µM*
Cc1ccc2c(C(=O)N3CCN(CC(C)C)CC3)cc(NC(=O)C3CCC3)cc2n1	-2%	3%	/	/	/	/
SMILES	GPT2 inhibitor	NPR1 antag	Npr1 antag conf	NPR2 antag	FLuc counter	GloSensor ctrl
O=C1N(Cc2ccc(F)cc2)C[C@H]2CN(Cc3ccc(C(F)(F)F)cc3)CCN12	?	10µM*	11µM*	16µM*	1%[86.2 µM]	8.9µM*
O=C(c1nc2c(o1)CCN(Cc1cccc(Cl)c1)CC2)N1CCOCC1	4%[88.5 µM]	?	/	/	/	/
COc1ccccc1-c1ccc(C(=O)N2CCC(NC(=O)Nc3ccccc3)CC2)cc1	-11%	/	/	/	/	/
O=C(O)CN1CCCc2nc(-c3ccccc3)ncc2C1=O	i	5%	/	/	/	/
O=C(N[C@H]1CO[C@H]2[C@@H]1OC[C@@H]2n1cc(CC2CCCCC2)nn1)C1CC1	-8%[88.5 µM]	-15%[70.6 µM]	/	/	/	/
Cc1ccc(C2Cn3nnc(C(=O)N4CCN(C(=O)c5cccc(Cl)c5)CC4)c3CO2)cc1 (stereo not drawn)	i	?	15µM*	22µM*	2%	14µM*
O=c1[nH]c2ccccc2n1C1CCN(c2nccc(-c3cccnc3)n2)CC1	-5%	11µM*	22µM*	24µM*	1%	19µM*
O=C(Nc1ccc(Cl)cc1)c1nc2c(o1)CCN(Cc1ccc3cn[nH]c3c1)CC2	-13%[88.5 µM]	0.56µM*	3.5µM*	4µM*	-3%[86.2 µM]	4µM*
Cc1ccc2c(c1)nc1n2[C@@H](CNS(=O)(=O)Cc2ccccc2)COC1	-5%[88.5 µM]	22µM*	35µM*	35µM*	-1%[86.2 µM]	28µM*
COCCN1CCC(N2CCN(C(=O)c3ccc(F)cc3)CC2)C1=O (stereo not drawn)	i	-10%	/	/	/	/
COC(=O)c1ccc(NC(=O)CCn2ccn3nc4c(c3c2=O)CCCC4)cc1	i	-2%	/	/	/	/
Cc1cnc(C2CC2)n1CC1CCCN(C(=O)NCCc2ccccc2)C1 (stereo not drawn)	i	/	/	/	/	/
COc1ccc(C2Cn3nnc(C(=O)N4CCN(C(=O)c5ccccc5)CC4)c3CO2)cc1 (stereo not drawn)	i	-28%	/	/	/	/
COCCn1c(=O)c(C(=O)NC(C)C)nc2cccnc21	-7%[88.5 µM]	/	/	/	/	/
Cc1cccc(NC(=O)N2CCc3c(C(=O)NC(C)(C)C)cccc32)c1	-13%	-12%	/	/	/	/
CCOc1ccc(CC(=O)NC2CCCN(c3cc(-c4ccc(F)cc4)[nH]n3)C2)cc1OCC (stereo not drawn)	-17%	-1%	/	/	/	/
COc1ccc(CN2CCOC[C@H]2c2ncc(-c3ccc(C)cc3)[nH]2)cc1	-6%[88.5 µM]	-26%[70.6 µM]	-29%[86.2 µM]	?	1%[86.2 µM]	-22%[86.2 µM]
CCNC(=O)N[C@H]1C[C@@H](Cc2cc(CN3CCN(c4ccccc4)CC3)on2)C1(C)C	i	?	/	/	/	/
Cc1ccc(C(=O)NC2CCN(c3cnn(Cc4ccccc4)c(=O)c3)CC2)s1	-10%	-14%	/	/	/	/
O=C(CCCc1ccccc1)N1CCC[C@H]1c1nc(-c2ccccc2Cl)no1	i	-4%	/	/	/	/

High-throughput results (PubChem)
